Screens from PubChem BioAssay.
Beta cell apopt: beta cell apoptosis inhibition | actives 0.8% (n = 300,000) | INS-1E cytokine-induced death, ATP luminescence, 48 h; percent of positive-control rescue, neutral wells zero | AID 435005 | protection from apoptosis, % (no concentration beside the values);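 active = Every replicate reaches about 75%, or at least half do and their mean reaches it too, limit read from the data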;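 also: 0% = cytokine-treated negative control wells and 100% = positive control rescue; higher means more ATP so stronger rescue from cytokine killing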
Gli-Sufu block: blocks Gli-Sufu signaling in a luciferase reporter | actives 0.74% (n = 340,000) | AID 588413 | Sufu-KO-LIGHT fibroblasts, Gli luciferase reporter luminescence | inhibition, % at 5 µM;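 active = inhibition above about 55%, limit read from the data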;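 also: 0% = DMSO-treated cells and 100% = wells with medium but no cells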
Jurkat NFkB inh: lowers PMA/ionomycin-induced NF-kB signal in Jurkat cells. PMA/ionomycin-induced NF-kB luciferase reporter, luminescence. inhibition, % at 4 µM. actives 0.53% (n = 330,000); in the data active = inhibition above about 50%
697 NFkB inh: inhibitors of the PMA/ionomycin-induced NF-kB reporter in 697 B cells; 697 B-cell NF-kB luciferase reporter, 16 h; inhibition, % at 4 µM; actives 0.33% (n = 330,000); in the data active = inhibition above about 35%
Jurkat NFkB conf: inhibitors of the PMA/ionomycin-induced NF-kB reporter in Jurkat cells, retest | inhibition, % at 4 µM | actives 27% (n = 2,700) | Jurkat NF-kB luciferase, 16 h | shares compounds with Jurkat NFkB inh;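 active = inhibition reaching about 45% at 4 µM in either replicate, limit read from the data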;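 also: plate controls were PMA/ionomycin stimulated DMSO wells for no effect and unstimulated DMSO wells for full effect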
The depositor's hits bear a star. The list is not random: actives were taken first. Their share in the collection is about 1.8%.

How did COc1cc(/C=C2\CC(C(C)(C)C)C/C(=C\c3cc(OC)c(OC)c(OC)c3)C2=O)cc(OC)c1OC (configuration not stated) do in these assays?
Beta cell apopt: 98*; Gli-Sufu block: 16; Jurkat NFkB inh: 90*; 697 NFkB inh: -222; Jurkat NFkB conf: -14

What do the screens show for `CCOC(=O)N1CCN(CC(O)COCC2=CCC3CC2C3(C)C)CC1` (configuration not stated)?
Beta cell apopt: -17; Gli-Sufu block: -6; Jurkat NFkB inh: 0; 697 NFkB inh: 11

How did O=C(Nc1ccc2c(c1)CCC2)c1ccccc1Br do in these assays?
Beta cell apopt: 7; Gli-Sufu block: -114; Jurkat NFkB inh: -176; 697 NFkB inh: -209; Jurkat NFkB conf: -103

Results for NC(=O)c1nsc(C(=O)N(c2cccc(F)c2)C(C(=O)NCC2CCCO2)c2c[nH]c3ccccc23)c1N (configuration not stated) ?
Beta cell apopt: 7; Gli-Sufu block: 20; Jurkat NFkB inh: 20; 697 NFkB inh: 11

Results for CCN(CC)C(=O)Cn1c(C)c(/C=C/c2cc[n+](C)cc2)c2ccccc21 ?
Beta cell apopt: -5; Gli-Sufu block: 19; Jurkat NFkB inh: 3; 697 NFkB inh: 7

Results for COc1cc(/C=C2\SC(N3CCC(C)CC3)=NC2=O)ccc1O ?
Beta cell apopt: 7; Gli-Sufu block: -4; Jurkat NFkB inh: 61*; 697 NFkB inh: 34; Jurkat NFkB conf: 19

How did CSc1ccc(S(=O)(=O)N2c3ccccc3CC2C)cc1 (configuration not stated) do in these assays?
Beta cell apopt: 6; Gli-Sufu block: 1; Jurkat NFkB inh: 55*; 697 NFkB inh: -4; Jurkat NFkB conf: 27

What do the screens show for `CC(=O)Nc1ccc(NC(=O)c2nc(S(=O)(=O)Cc3cccc(C)c3)ncc2Cl)cc1`?
Beta cell apopt: -6; Gli-Sufu block: 36; Jurkat NFkB inh: 37; 697 NFkB inh: -50

How did CCOC(=O)c1ccc2nc(Nc3nc4ccc(F)cc4s3)sc2c1 do in these assays?
Beta cell apopt: -5; Gli-Sufu block: 16; Jurkat NFkB inh: 56*; 697 NFkB inh: 10; Jurkat NFkB conf: 85*

Results for CC(C)(C)N1C(=O)Cc2c1nc(N)c1c(N)nc(N3CCCCC3CO)c(C#N)c21 (configuration not stated) ?
Beta cell apopt: 10; Gli-Sufu block: 14; Jurkat NFkB inh: 56*; 697 NFkB inh: -45; Jurkat NFkB conf: 21

What do the screens show for `COC(=O)c1ccc(COC(=O)C23CC4CC(CC(O)(C4)C2)C3)o1`?
Beta cell apopt: 4; Gli-Sufu block: -2; Jurkat NFkB inh: -4; 697 NFkB inh: 3

How did COc1ccccc1NC(=O)COC(=O)Cn1cnc2c1c(=O)n(C)c(=O)n2C do in these assays?
Beta cell apopt: -6; Gli-Sufu block: -6; Jurkat NFkB inh: 60*; 697 NFkB inh: -1; Jurkat NFkB conf: 6

What do the screens show for `CCOC(=O)c1oc2ccc(S(=O)(=O)n3nc(-c4ccc(OC)cc4)cc3N)cc2c1C`?
Gli-Sufu block: 25; Jurkat NFkB inh: 58*; 697 NFkB inh: -50; Jurkat NFkB conf: 28

What do the screens show for `CC(OC(=O)CN1C(=O)c2ccccc2C1=O)C(=O)NCc1ccccc1` (configuration not stated)?
Beta cell apopt: 5; Gli-Sufu block: -1; Jurkat NFkB inh: -20; 697 NFkB inh: 10

Results for O=C(Nc1ccc(Cl)c(S(=O)(=O)N2CCOCC2)c1)c1ccc(OCC2CCCO2)cc1 (configuration not stated) ?
Beta cell apopt: 4; Gli-Sufu block: 37; Jurkat NFkB inh: 60*; 697 NFkB inh: -36; Jurkat NFkB conf: 64*

What do the screens show for `CC12CC3CC(C)(C1)CC(CN)(C3)C2`?
Beta cell apopt: -5; Gli-Sufu block: 26; Jurkat NFkB inh: 7; 697 NFkB inh: -1

How did CN(C)CC(CCC(CN(C)C)C(O)(c1ccccc1)c1ccccc1)C(O)(c1ccccc1)c1ccccc1 (configuration not stated) do in these assays?
Gli-Sufu block: 26; Jurkat NFkB inh: 65*; 697 NFkB inh: 11; Jurkat NFkB conf: 15

What do the screens show for `CCCCCCCCCCCCCCCC[n+]1ccc(C(N)=O)cc1`?
Beta cell apopt: 8; Gli-Sufu block: 17; Jurkat NFkB inh: 56*; 697 NFkB inh: -58; Jurkat NFkB conf: 40

What do the screens show for `Cc1cc(C(=O)COc2cccnc2[N+](=O)[O-])c(C)n1-c1ccccc1`?
Beta cell apopt: -3; Gli-Sufu block: 17; Jurkat NFkB inh: 65*; 697 NFkB inh: -7; Jurkat NFkB conf: 18

Results for Oc1ccc(C2=NNC(=NCc3ccc4c(c3)OCO4)SC2)c(O)c1 ?
Beta cell apopt: -1; Gli-Sufu block: -19; Jurkat NFkB inh: 52*; 697 NFkB inh: -51; Jurkat NFkB conf: 16

How did Cc1ccc(Nc2nc(Cl)nc3ncn(C)c23)c(C)c1 do in these assays?
Gli-Sufu block: 1

How did COc1ccc(-n2cc(-c3ccc(C)cc3)[n+]3c2SCC3)cc1 do in these assays?
Beta cell apopt: 113*; Jurkat NFkB inh: 60*; 697 NFkB inh: 23; Jurkat NFkB conf: 56*

How did O=C(Nc1ccc([N+](=O)[O-])cc1)Nc1ccon1 do in these assays?
Beta cell apopt: 33; Gli-Sufu block: 4; Jurkat NFkB inh: 63*; 697 NFkB inh: 20; Jurkat NFkB conf: 46

How did Cc1nc(Nc2nc(CSc3nc4ccccc4[nH]3)cc(=O)[nH]2)nc2ccccc12 do in these assays?
Beta cell apopt: 5; Gli-Sufu block: 22; Jurkat NFkB inh: 15; 697 NFkB inh: -5

How did COc1cc(OC)c(OC)cc1/C=N/Nc1nc2ccccc2[nH]1 do in these assays?
Beta cell apopt: -3; Gli-Sufu block: 0; Jurkat NFkB inh: -17; 697 NFkB inh: -7

Results for CCOC(CNC(=O)c1cccc([N+](=O)[O-])c1)OCC ?
Beta cell apopt: 0; Gli-Sufu block: 5; Jurkat NFkB inh: -4; 697 NFkB inh: 9

Results for COc1ccc(-c2cc(C(=O)Nc3cc(C)nn3-c3ccccc3)no2)cc1 ?
Beta cell apopt: -3; Gli-Sufu block: 9; Jurkat NFkB inh: -2; 697 NFkB inh: 15

What do the screens show for `CCCC(=O)Nc1cc(C)c(NC(=O)Cc2ccccc2)cn1`?
Beta cell apopt: -4; Jurkat NFkB inh: -4; 697 NFkB inh: 3

How did CN1C(=O)CC(N2CCN(c3ccc(Cl)cc3)CC2)C1=O (configuration not stated) do in these assays?
Beta cell apopt: 0; Gli-Sufu block: -1; Jurkat NFkB inh: -3; 697 NFkB inh: 23

How did COC(=O)c1cccc(NC(=O)NC(=O)c2ccccc2Cl)c1 do in these assays?
Beta cell apopt: 3; Gli-Sufu block: -83; Jurkat NFkB inh: 62*; 697 NFkB inh: 3; Jurkat NFkB conf: -7

How did Nc1ncn([C@@H]2O[C@H](CO)[C@@H](O)[C@H]2O)c(=O)n1 do in these assays?
Beta cell apopt: 4; Gli-Sufu block: 23; Jurkat NFkB inh: 80*; 697 NFkB inh: -116; Jurkat NFkB conf: 85*

What do the screens show for `Cc1ccc(NC(=O)Nc2ccc3c(c2)nc(C)n3C)cc1`?
Beta cell apopt: -8; Gli-Sufu block: -107; Jurkat NFkB inh: -117; 697 NFkB inh: -115

Results for CCOc1ccc(N(C)S(=O)(=O)c2ccc(-c3cc(C)no3)s2)cc1 ?
Beta cell apopt: 15; Gli-Sufu block: 34; Jurkat NFkB inh: 58*; 697 NFkB inh: -61; Jurkat NFkB conf: 52*
